Results as given in PubChem BioAssay AID1159580 (chemical genetic matrix, 2015).
Screen size: about 5,500 compounds; about 2,000 (36%) were called active. Inconclusive results (about 18%) are left out. Rule as the data show it: active = normalized growth mostly below about 0.91 (no sharp cut-off); inconclusive = no clear call, values can overlap the other calls; inactive = mostly above about 0.92. The list shows a part of the results.

Test: chemical genetic growth profiling, strain panel (AID 1159580);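 also: tested at 20 µM; growth read once vehicle control cultures reached saturation at 30 °C; 1 = growth at the plate median or of vehicle wells; lower values mean less growth of the strain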
Details: growth OD

Measured: normalized growth

OC(CCN1CCCCC1)(c1ccccc1)c1ccccc1
inactive: S. cerevisiae deletion strains, locus YJR075W, strain HOC1, hits give low values 1 | S. cerevisiae deletion strains, locus YKL009W, strain mrt4, hits give low values 1.03 | S. cerevisiae deletion strains, locus YKL068W, hits give low values 1.01 | S. cerevisiae deletion strains, locus YKL085W, strain MDH1 (second series), hits give low values 1.07 | S. cerevisiae deletion strains, locus YKL085W, strain MDH1, hits give low values 1.07 | S. cerevisiae deletion strains, locus YKL160W, strain elf1, hits give low values 1.03 | S. cerevisiae deletion strains, locus YKL190W, strain CNB1, hits give low values 1.01 | S. cerevisiae deletion strains, locus YKR001C, strain vps1, hits give low values 1.01 | S. cerevisiae deletion strains, locus YKR026C, strain gcn3, hits give low values 0.993 | S. cerevisiae deletion strains, locus YKR091W, strain srl3, hits give low values 0.993 | S. cerevisiae deletion strains, locus YLL001W, strain dnm1, hits give low values 1.01 | S. cerevisiae deletion strains, locus YLL026W, hits give low values 0.983 | S. cerevisiae deletion strains, locus YLL041C, strain sdh2, hits give low values 0.994 | S. cerevisiae deletion strains, locus YLR027C, strain aat2, hits give low values 1 | S. cerevisiae deletion strains, locus YLR039C, strain RIC1, hits give low values 1.08 | S. cerevisiae deletion strains, locus YLR058C, strain SHM2, hits give low values 1.01 | S. cerevisiae deletion strains, locus YLR102C, strain apc9, hits give low values 1.01 | S. cerevisiae deletion strains, locus YLR113W, strain HOG1, hits give low values 1.05 | S. cerevisiae deletion strains, locus YLR221C, strain rsa3, hits give low values 0.966 | S. cerevisiae deletion strains, locus YLR258W, strain gsy2, hits give low values 0.965 | S. cerevisiae deletion strains, locus YLR262C, strain YPT6 (second series), hits give low values 1.02 | S. cerevisiae deletion strains, locus YLR262C, strain YPT6, hits give low values 1.1 | S. cerevisiae deletion strains, locus YLR268W, strain sec22, hits give low values 1.02 | S. cerevisiae deletion strains, locus YLR320W, strain mms22, hits give low values 0.999 | S. cerevisiae deletion strains, locus YLR330W, strain CHS5, hits give low values 1.01 | S. cerevisiae deletion strains, locus YLR342W, strain FKS1 (second series), hits give low values 1.02 | S. cerevisiae deletion strains, locus YLR342W, strain FKS1, hits give low values 0.993 | S. cerevisiae deletion strains, locus YLR357W, strain rsc2, hits give low values 0.997 | S. cerevisiae deletion strains, locus YLR370C, strain arc18, hits give low values 0.974 | S. cerevisiae deletion strains, locus YLR371W, strain rom2, hits give low values 1.01 | S. cerevisiae deletion strains, locus YLR384C, strain iki3, hits give low values 0.983 | S. cerevisiae deletion strains, locus YLR418C, strain cdc73, hits give low values 1.01 | S. cerevisiae deletion strains, locus YML016C, strain PPZ1, hits give low values 1 | S. cerevisiae deletion strains, locus YML032C, strain rad52, hits give low values 1.01 | S. cerevisiae deletion strains, locus YML120C, strain ndi1, hits give low values 0.978 | S. cerevisiae deletion strains, locus YML124C, strain tub3, hits give low values 1 | S. cerevisiae deletion strains, locus YMR058W, strain fet3, hits give low values 0.996 | S. cerevisiae deletion strains, locus YMR078C, strain ctf18, hits give low values 1.01 | S. cerevisiae deletion strains, locus YMR125W, strain sto1, hits give low values 1.01 | S. cerevisiae deletion strains, locus YMR129W, hits give low values 0.99 | S. cerevisiae deletion strains, locus YMR205C, strain PFK2, hits give low values 1.01 | S. cerevisiae deletion strains, locus YMR223W, strain ubp8, hits give low values 1.01 | S. cerevisiae deletion strains, locus YMR231W, strain pep5, hits give low values 0.995 | S. cerevisiae deletion strains, locus YMR307W, strain GAS1, hits give low values 1.08 | S. cerevisiae deletion strains, locus YNL067W, strain RPL9B, hits give low values 1.02 | S. cerevisiae deletion strains, locus YNL071W, strain lat1, hits give low values 0.993 | S. cerevisiae deletion strains, locus YNL153C, strain GIM3, hits give low values 0.998 | S. cerevisiae deletion strains, locus YNL183C, strain NPR1, hits give low values 0.971 | S. cerevisiae deletion strains, locus YNL209W, strain ssb2, hits give low values 0.987 | S. cerevisiae deletion strains, locus YNL233W, strain BNI4, hits give low values 1.01 | S. cerevisiae deletion strains, locus YNL248C, strain rpa49, hits give low values 1.06 | S. cerevisiae deletion strains, locus YNL250W, strain rad50, hits give low values 1 | S. cerevisiae deletion strains, locus YNL271C, strain bni1, hits give low values 1.02 | S. cerevisiae deletion strains, locus YNL298W, strain CLA4, hits give low values 1.02 | S. cerevisiae deletion strains, locus YNL307C, strain MCK1, hits give low values 1.02 | S. cerevisiae deletion strains, locus YNL322C, strain KRE1 (second series), hits give low values 0.987 | S. cerevisiae deletion strains, locus YNL322C, strain KRE1, hits give low values 1.01 | S. cerevisiae deletion strains, locus YNR049C, strain mso1, hits give low values 0.997 | S. cerevisiae deletion strains, locus YNR052C, strain pop2, hits give low values 1.02 | S. cerevisiae deletion strains, locus YOL006C, strain TOP1, hits give low values 0.958 | S. cerevisiae deletion strains, locus YOL012C, strain htz1 0.814 | S. cerevisiae deletion strains, locus YOL147C, strain pex11, hits give low values 1 | S. cerevisiae deletion strains, locus YOR001W, strain rrp6, hits give low values 0.992 | S. cerevisiae deletion strains, locus YOR061W, strain CKA2, hits give low values 1 | S. cerevisiae deletion strains, locus YOR069W, strain VPS5, hits give low values 1 | S. cerevisiae deletion strains, locus YOR070C, strain gyp1, hits give low values 0.989 | S. cerevisiae deletion strains, locus YOR080W, strain dia2, hits give low values 0.984 | S. cerevisiae deletion strains, locus YOR083W, strain WHI5, hits give low values 1.03 | S. cerevisiae deletion strains, locus YOR106W, strain vam3, hits give low values 1.01 | S. cerevisiae deletion strains, locus YOR136W, strain idh2, hits give low values 1.01 | S. cerevisiae deletion strains, locus YOR144C, strain elg1, hits give low values 1 | S. cerevisiae deletion strains, locus YOR184W, strain ser1, hits give low values 1.02 | S. cerevisiae deletion strains, locus YOR231W, strain MKK1, hits give low values 1.07 | S. cerevisiae deletion strains, locus YOR265W, strain rbl2, hits give low values 0.989 | S. cerevisiae deletion strains, locus YOR270C, strain vph1, hits give low values 0.955 | S. cerevisiae deletion strains, locus YOR290C, strain snf2, hits give low values 1 | S. cerevisiae deletion strains, locus YOR316C, strain cot1, hits give low values 1.02 | S. cerevisiae deletion strains, locus YPL051W, strain arl3, hits give low values 1.06 | S. cerevisiae deletion strains, locus YPL055C, strain LGE1, hits give low values 1.02 | S. cerevisiae deletion strains, locus YPL078C, strain atp4, hits give low values 1.03 | S. cerevisiae deletion strains, locus YPL106C, strain sse1, hits give low values 0.966 | S. cerevisiae deletion strains, locus YPL240C, strain hsp82, hits give low values 0.984 | S. cerevisiae deletion strains, locus YPL241C, strain CIN2, hits give low values 1 | S. cerevisiae deletion strains, locus YPL256C, strain CLN2, hits give low values 1.04 | S. cerevisiae deletion strains, locus YPR119W, strain clb2, hits give low values 1.01 | S. cerevisiae deletion strains, locus YPR141C, strain kar3, hits give low values 1.01 | S. cerevisiae deletion strains, locus YPR163C, strain tif3, hits give low values 1.02 | S. cerevisiae deletion strains, locus YPR167C, strain met16, hits give low values 1.02 | S. cerevisiae deletion strains, strain wtn01, hits give low values 1.01 | S. cerevisiae strains, strain wild type, hits give low values 1.01
